Laboratory results as given in PubChem BioAssay (NCATS).
Records with an inconclusive call do not appear. A call without a number means that no potency is given here. Unmarked numbers belong to inactive results. Active and inactive are the calls of the source. Unless noted, the call rests on the fitted dose curve; in most records, active means well fitted curve in the direction sought with a large enough effect; inconclusive means small, poorly fitted or top-dose-only effect, or another doubt; inactive means no such curve, though single readings can be large; an effect the other way counts as inactive or inconclusive.

Key:
[1] = target: Cellular tumor antigen p53 (Homo sapiens) (UniProt P04637); test: Primary qHTS for small molecule compounds that upregulate eGFP-tagged delta133p53alpha (in C-terminal) cells. (AID 2060324); further: potency means the concentration at half of the fitted maximal effect
Cellular tumor antigen p53 (Homo sapiens), sequence (P04637 whole entry, looked up): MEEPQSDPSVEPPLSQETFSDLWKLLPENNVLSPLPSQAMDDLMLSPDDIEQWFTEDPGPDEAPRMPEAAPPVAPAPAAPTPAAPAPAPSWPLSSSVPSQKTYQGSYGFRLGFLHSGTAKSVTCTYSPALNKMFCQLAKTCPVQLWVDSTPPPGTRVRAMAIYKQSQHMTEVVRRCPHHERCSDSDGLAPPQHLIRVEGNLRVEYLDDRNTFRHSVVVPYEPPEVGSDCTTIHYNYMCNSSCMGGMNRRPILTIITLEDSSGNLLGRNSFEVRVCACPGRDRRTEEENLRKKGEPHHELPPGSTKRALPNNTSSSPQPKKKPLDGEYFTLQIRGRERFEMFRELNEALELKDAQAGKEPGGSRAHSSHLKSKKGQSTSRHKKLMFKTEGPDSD
Outline: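 Concentration-response screen: compounds titrated onto pre-induced NCI-H358 D133p53a-eGFP cells, incubated one day, fixed with 3.5% PFA. Per-cell GFP peak intensity was gated, then normalized against intraplate controls.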

[2] = target: Aldehyde dehydrogenase, mitochondrial (Homo sapiens) (UniProt P05091); test: qHTS for Inhibitors of the Aldehyde Dehydrogenase Family (ALDH2) Validation screens (AID 2061302; active means well fitted inhibition curve with a large enough effect; title and protocol of this record describe different tests; further: potency means the concentration at half of the fitted maximal effect)
[3] = target: Retinaldehyde dehydrogenase 3 (Homo sapiens) (UniProt P47895); test: qHTS for Inhibitors of the Aldehyde Dehydrogenase Family (ALDH1A3) Validation screen (AID 2061312); further: nearly all actives have a fitted effect of over 45% in size
[4] = target: Aldehyde dehydrogenase, mitochondrial (Homo sapiens) (UniProt P05091); test: qHTS for Inhibitors of the Aldehyde Dehydrogenase Family (ALDH2) Primary screen (AID 2061308); further: nearly all actives have a fitted effect of over 55% in size; further: potency means the concentration at half of the fitted maximal effect
[5] = target: Retinaldehyde dehydrogenase 3 (Homo sapiens) (UniProt P47895); test: qHTS for Inhibitors of the Aldehyde Dehydrogenase Family (ALDH1A3) Primary screen (AID 2061315)
[6] = BET inhibitor-based combinations targeting novel dependencies in MECOM-rearranged (r) AML: SET-2 cell line (AID 2202231); conditions: SET-2 AML cells viability, CellTiter-Glo luminescence, 48 h; viability: stronger effect = lower value, concentration not given here; further: nearly all actives have a fitted effect of over 35% in size; further: potency means the concentration at half of the fitted maximal effect
Outline: (§1)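 A 48 hr incubation preceded viability reading by CellTiter-Glo, with 15 min room-temperature development. Dose series had 11 points; normalization used DMSO and empty wells; AUC was computed and mean-centered per line as Z-AUC.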

[7] = BET inhibitor-based combinations targeting novel dependencies in MECOM-rearranged (r) AML: OCI-AML3 cell line (AID 2202232); conditions: Potency: OCI-AML3 viability; further: nearly all actives have a fitted effect of over 35% in size; further: potency means the concentration at half of the fitted maximal effect
Outline: as §1

[8] = BET inhibitor-based combinations targeting novel dependencies in MECOM-rearranged (r) AML: MV-4-11 cell line (AID 2202233); further: nearly all actives have a fitted effect of over 45% in size; further: potency means the concentration at half of the fitted maximal effect
Outline: (§2)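 Each compound is tested in an 11-point concentration series against 500 seeded cells/well for 48 hr. The luminescent viability signal is normalized to DMSO and blank wells, then reduced to AUC and a cell-line-centred Z-AUC.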

[9] = BET inhibitor-based combinations targeting novel dependencies in MECOM-rearranged (r) AML: HNT-34 cell line (AID 2202234); further: nearly all actives have a fitted effect of over 35% in size; further: potency means the concentration at half of the fitted maximal effect
Outline: as §2

[10] = BET inhibitor-based combinations targeting novel dependencies in MECOM-rearranged (r) AML: UCSD-AML1 cell line (AID 2202235); further: nearly all actives have a fitted effect of over 40% in size; further: potency means the concentration at half of the fitted maximal effect
Outline: as §2

[11] = BET inhibitor-based combinations targeting novel dependencies in MECOM-rearranged (r) AML: AML-191 cell line (AID 2202236; further: nearly all actives have a fitted effect of over 35% in size; further: potency means the concentration at half of the fitted maximal effect)
Outline: as §1

[12] = BET inhibitor-based combinations targeting novel dependencies in MECOM-rearranged (r) AML: AML-194 cell line (AID 2202237; further: nearly all actives have a fitted effect of over 40% in size)
Outline: as §1

[13] = target: Aldehyde dehydrogenase, mitochondrial (Homo sapiens) (UniProt P05091); test: qHTS for Inhibitors of the Aldehyde Dehydrogenase Family (ALDH2) Confirmatory screens (AID 2061303; active means well fitted inhibition curve with a large enough effect; title and protocol of this record describe different tests; further: nearly all actives have a fitted effect of over 45% in size; further: potency means the concentration at half of the fitted maximal effect)
[14] = qHTS for Inhibitors of the Aldehyde Dehydrogenase Family (ALDH1A2, ALDH1A3, ALDH2, ALDH3A1) (AID 2061307); further: nearly all actives have a fitted effect of over 50% in size
[15] = target: Retinaldehyde dehydrogenase 3 (Homo sapiens) (UniProt P47895); test: qHTS for Inhibitors of the Aldehyde Dehydrogenase Family (ALDH1A3) Confirmatory screens (AID 2061311); further: nearly all actives have a fitted effect of over 60% in size; further: potency means the concentration at half of the fitted maximal effect
[16] = target: Retinal dehydrogenase 2 (Homo sapiens) (UniProt O94788); test: qHTS for Inhibitors of the Aldehyde Dehydrogenase Family (ALDH1A2) Confirmation screens (AID 2061314); further: nearly all actives have a fitted effect of over 65% in size; further: potency means the concentration at half of the fitted maximal effect
[17] = target: Aldehyde dehydrogenase 1A1 (Homo sapiens) (UniProt P00352); test: qHTS for Inhibitors of the Aldehyde Dehydrogenase Family (ALDH1A1) Confirmatory screens (AID 2061316); further: nearly all actives have a fitted effect of over 65% in size; further: potency means the concentration at half of the fitted maximal effect

CCCCCCCCCCCCCCCCCCOC[C@H](COP(=O)([O-])OCC[N+](C)(C)C)OC
Potency [1]: inactive
Potency [2]: inactive
Potency [3]: inactive

NC1[C@H]2CN(c3nc4c(cc3F)c(=O)c(C(=O)O)cn4-c3ccc(F)cc3F)C[C@@H]12 (some centres undefined)
Potency [1]: inactive
Potency [2]: inactive
Potency [3]: inactive

O=C(O)CCC/C=C\C[C@@H]1[C@@H](/C=C/[C@H](O)C2Cc3ccccc3C2)[C@@H](F)C[C@@H]1O
Potency [1]: inactive
Potency [2]: inactive
Potency [3]: inactive

CC(C)c1cccc(C(C)C)c1N1C(=O)c2ccc(O)cc2C1=O
Potency [1]: inactive
Potency [2]: inactive
Potency [3]: inactive

CCCc1c(-c2ccc(O)cc2)nn(-c2ccc(O)cc2)c1-c1ccc(O)cc1
Potency [1]: inactive
Potency [2]: inactive
Potency [3]: inactive

CCCCCCC(=O)OC1CC(C)(C)NC(C)(C)C1
Potency [1]: inactive
Potency [2]: inactive
Potency [3]: inactive

N=c1c[n+](N2CCOCC2)[n-]o1
Potency [1]: inactive
Potency [2]: inactive

O=C1OC(=O)C2C3CCC(O3)C12 (centres undefined)
Potency [1]: inactive
Potency [2]: inactive
Potency [3]: inactive

CSc1ccc2c(c1)N(CCC1CCCCN1C)c1ccccc1S2 (centres undefined)
Potency [1]: inactive
Potency [2]: inactive
Potency [3]: inactive

C[C@@]1(C2CCCC2)Cc2cc(OCC(=O)O)c(Cl)c(Cl)c2C1=O
Potency [1]: inactive
Potency [2]: inactive
Potency [3]: inactive

C[N+]1(CCCCC[N+]2(C)CCCC2)CCCC1
Potency [1]: inactive
Potency [2]: inactive

CCCc1nn(C)c2c(=O)[nH]c(-c3cc(S(=O)(=O)N4CCN(C)CC4)ccc3OCC)nc12
Potency [1]: inactive
Potency [2]: inactive
Potency [4]: inactive
Potency [3]: inactive
Potency [5]: inactive
viability [6]: 114%
Potency [7]: inactive
Potency [8]: inactive
Potency [9]: inactive
Potency [10]: inactive
Potency [11]: inactive
Potency [12]: inactive

NC(=O)c1cccc(N)c1
Potency [1]: inactive
Potency [2]: inactive
Potency [3]: inactive
viability [6]: 120%
Potency [7]: inactive
Potency [8]: inactive
Potency [9]: inactive
Potency [10]: inactive
Potency [11]: inactive
Potency [12]: inactive

COc1ccc(Cc2nccc3cc(OC)c(OC)cc23)cc1OC
Potency [1]: inactive
Potency [6]: 11.8 µM (active)
Potency [7]: 8.33 µM (active)
Potency [8]: 18.6 µM (active)
Potency [9]: 5.9 µM (active)
Potency [10]: 8.33 µM (active)

CCOC(=O)C1CCN(c2ccc(NCc3ccc(-c4ccc(C#N)cc4)o3)cc2)CC1
Potency [2]: 0.355 µM (active)
Potency [13]: 0.0355 µM (active)
Potency [14]: 0.634 µM (active)
Potency [4]: inactive
Potency [15]: 7.08 µM (active)
Potency [16]: 31.6 µM (active)
Potency [17]: 7.98 µM (active)

CCN1/C(=C/C(C)=O)Sc2ccc(OC)cc21
Potency [1]: inactive
Potency [2]: inactive
Potency [3]: inactive
viability [6]: 93.6%
Potency [9]: 18.6 µM (active)
Potency [11]: 8.33 µM (active)

O=C(N[C@@H](Cc1ccccc1)C(=O)CCl)OCc1ccccc1
Potency [1]: 12 µM (active)
Potency [15]: 11.2 µM (active)
Potency [3]: inactive
Potency [16]: 0.798 µM (active)
Potency [17]: 0.318 µM (active)

CC(C)NC[C@@H](O)c1ccc(O)c(O)c1
Potency [2]: inactive

C=CCc1cccc(C=NNC(=O)CN2CCN(Cc3ccccc3)CC2)c1O
Potency [1]: inactive
Potency [2]: inactive
Potency [3]: inactive

COc1cc2nc(N(C)CCCNC(=O)C3CCCO3)nc(N)c2cc1OC (centres undefined)
Potency [2]: inactive

O=c1c(-c2ccc(O[C@@H]3O[C@H](CO)[C@@H](O)[C@H](O)[C@H]3O)cc2)coc2cc(O)cc(O)c12
Potency [2]: inactive

Cc1ccc2c(c1)C(N1CCN(C)CC1)=Nc1cccnc1N2
Potency [1]: inactive
Potency [2]: inactive
Potency [17]: 12.7 µM (active)

CCC(NC(C)C)C(O)c1ccc(O)c(O)c1 (centres undefined)
Potency [2]: inactive
Potency [13]: inactive
Potency [14]: inactive
Potency [15]: inactive
Potency [16]: inactive

CN(C)CCCN1c2ccccc2CCc2ccccc21
Potency [1]: inactive
Potency [2]: inactive
Potency [3]: inactive

CC(C)NCC(O)c1ccc(O)c(O)c1 (centres undefined)
Potency [2]: inactive
Potency [13]: inactive
Potency [14]: inactive
Potency [15]: inactive
Potency [3]: inactive
Potency [16]: inactive
Potency [17]: inactive
viability [6]: 106%
Potency [7]: inactive
Potency [8]: inactive
Potency [9]: inactive
Potency [10]: inactive
Potency [11]: inactive
Potency [12]: inactive

O=C1NC(=O)c2cc(Nc3ccccc3)c(Nc3ccccc3)cc21
Potency [1]: 30.1 µM (active)
Potency [3]: inactive

N[C@@H](CCC(=O)N[C@H](CSN=O)C(=O)NCC(=O)O)C(=O)O
Potency [1]: inactive
Potency [2]: inactive
Potency [3]: inactive

N#Cc1ccc(-c2ccc(CNc3ccc(N4CCC(C#N)CC4)cc3)o2)cc1
Potency [2]: 0.631 µM (active)
Potency [13]: 0.1 µM (active)
Potency [14]: 1.27 µM (active)
Potency [4]: 0.1 µM (active)
Potency [15]: 7.94 µM (active)
Potency [5]: inactive
Potency [17]: 5.04 µM (active)

NCCS(=O)O
Potency [1]: inactive
Potency [2]: inactive
Potency [3]: inactive

c1cnc2c(c1)ccc1cccnc12
Potency [1]: inactive
Potency [2]: inactive
Potency [3]: inactive

C[N+](C)(C)CCOC(N)=O
Potency [1]: inactive
Potency [2]: inactive
Potency [3]: inactive

Cc1nnc(SCC2=C(C(=O)O)N3C(=O)[C@@H](NC(=O)Cn4cnnn4)[C@H]3SC2)s1
Potency [2]: inactive

CC(C)(C)OC(=O)N1CCN(c2ccc(NCc3ccc(-c4ccc(C#N)cc4)o3)cc2)CC1
Potency [2]: 0.282 µM (active)
Potency [13]: 0.0794 µM (active)
Potency [14]: 4.47 µM (active)
Potency [4]: inactive
Potency [15]: 15.8 µM (active)
Potency [16]: 7.94 µM (active)
Potency [5]: inactive

CC(=O)SC1CC2=CC(=O)CC[C@]2(C)C2CC[C@@]3(C)C(CC[C@@]34CCC(=O)O4)C12 (some centres undefined)
Potency [1]: inactive
Potency [2]: inactive
Potency [3]: inactive

S=C(S)OC1CC2CC1C1CCCC21 (centres undefined)
Potency [1]: inactive
Potency [2]: inactive
Potency [3]: inactive

O=C(O)[C@H]1NCCC[C@H]1C(=O)O
Potency [1]: inactive
Potency [2]: inactive
Potency [3]: inactive

CC(=O)[C@H]1CCC2C3CC=C4C[C@@H](OS(=O)(=O)O)CC[C@]4(C)C3CC[C@@]21C (some centres undefined)
Potency [1]: inactive
Potency [2]: inactive
Potency [3]: inactive
